Assay outcomes: PubChem, several laboratories
Gli-Sufu antag: Gli-Sufu pathway antagonists, primary screen, luciferase luminescence, Sufu-KO-LIGHT cells, uHTS. Sufu-KO-LIGHT fibroblasts, Gli luciferase reporter luminescence. AID 588413, 2011. inhibition, % at 5 µM. 340,000 tested, 0.74% active;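 active = inhibition above about 55%, limit read from the data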;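 note: 0% = DMSO-treated cells and 100% = wells with medium but no cells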
H9c2 TAG inh: inhibitors of triacylglycerol accumulation, primary screen, cell-based, uHTS, fluorescence, H9c2 | H9c2 cells, Nile Red lipid (TAG) fluorescence; cells loaded with 200 µM oleic acid | inhibition, % at 12.5 µM | 230,000 tested, 0.66% active;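 active = pattern-corrected inhibition of lipid staining of at least 50% with the nuclear-stain viability signal not falling by more than 50%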;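 note: 0% = DMSO wells and 100% = triacsin C control wells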
COUP-TFII inh: NR2F2 transcriptional activity inhibitors, primary screen, cell-based, luciferase reporter, HEK293T, luminescence | inhibition, % at 8.6 µM | AID 686940, 2013 | COUP transcription factor 2 (Homo sapiens), P24468 | 370,000 tested, 0.7% active | HEK293T NGFI-A luciferase reporter;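 active = inhibition above a per-plate cutoff, mean inhibition of test wells between control levels plus 3 SD, cut at about 38% in these data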;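 note: cells cotransfected with COUP-TFII expression vector driving the NGFI-A reporter; 0% = median of COUP-TF2 test wells and 100% = reporter-only cells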
Target sequence (P24468 whole entry, looked up): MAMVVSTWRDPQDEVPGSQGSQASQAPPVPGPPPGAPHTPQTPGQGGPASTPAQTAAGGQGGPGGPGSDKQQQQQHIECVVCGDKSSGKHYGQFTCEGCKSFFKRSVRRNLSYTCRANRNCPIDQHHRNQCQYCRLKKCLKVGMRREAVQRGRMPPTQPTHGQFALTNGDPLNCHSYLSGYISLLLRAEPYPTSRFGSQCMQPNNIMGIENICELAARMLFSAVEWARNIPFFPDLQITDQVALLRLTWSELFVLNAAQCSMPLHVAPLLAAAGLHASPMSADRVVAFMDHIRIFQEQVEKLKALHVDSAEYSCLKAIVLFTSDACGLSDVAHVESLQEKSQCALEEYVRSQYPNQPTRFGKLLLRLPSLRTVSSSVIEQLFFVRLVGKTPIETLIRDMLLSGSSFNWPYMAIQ
Cardio protect: cardioprotection against H2O2-induced cell death, primary screen, uHTS, H9c2 cells, ATPLite luminescence; H9c2 cardiomyocytes, H2O2 injury protection, 2 h; protection from H2O2 cell death, % at 20 µM; 360,000 tested, 0.63% active; AID 588492, 2011;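 active = compounds giving at least 50% protection of heart cells from peroxide-induced death in the single-dose screen, raw or plate-pattern-corrected value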;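 note: 0% = DMSO wells with peroxide and 100% = DMSO wells without peroxide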
Jurkat NFkB inh: inhibitors of induced NF-kB luciferase reporter, primary screen, TCR NF-kB activation inhibitor project, cell-based, luminescence, uHTS; Jurkat, PMA/ionomycin-induced NF-kB luciferase reporter; inhibition, % at 4 µM; 330,000 tested, 0.53% active; AID 435003, 2010; in the data active = inhibition above about 50%
697 NFkB inh: inhibitors of PMA/ionomycin-induced NF-kB reporter, 697 cells, primary screen, B-cell NF-kB inhibitor project, cell-based, luminescence, uHTS; 697 B-cell NF-kB luciferase reporter, 16 h; inhibition, % at 4 µM; 330,000 tested, 0.33% active; in the data active = inhibition above about 35%
Starred values were filed as active, the others as inactive; · = no result given; ! = repeats disagree. Only some compounds are listed: those with a hit (about 2.6% of all), similar ones and a draw of the others.

SMILES	Gli-Sufu antag	H9c2 TAG inh	COUP-TFII inh	Cardio protect	Jurkat NFkB inh	697 NFkB inh
CCOC(=O)c1ccc(NC(=O)Cn2ncc(Cl)c(Cl)c2=O)cc1	0.6	54.6*	9.5	-30.6	26.6	-5.5
Cc1[nH]nc2c1C(c1cccs1)C(C#N)=C(N)O2 (stereo not drawn)	2.2	·	-1.8	5.0	5.2	9.4
O=C(OCC(=O)N1CCN(C(=O)c2ccco2)CC1)c1cc(-c2ccco2)nc2ccccc12	3.6	·	·	49.0*	18.2	16.8
Cc1ccc(-c2n[nH]c(=O)c3ccccc23)cc1S(=O)(=O)Nc1ccccc1	12.2	·	-5.8	83.2*	14.6	5.3
CC1CCN(CCCNC(=O)c2n[nH]c(=O)c3ccccc23)CC1	5.6	13.4	7.5	72.0*	3.1	7.5
CN(C)CCCN(C(=O)CCc1ccccc1)c1nc2ccc(F)cc2s1	6.6	·	13.1	2.3	8.5	13.6
CC(=O)C1=C(c2ccc(Br)cc2)C(=O)c2ccccc2C1=O	15.8	·	71.3*	2.1	·	·
O=C(CN(CCc1ccccc1)S(=O)(=O)c1ccc(F)cc1)N1CCOCC1	·	·	-10.1	·	·	·
O=S(=O)(CC1NCc2cc(F)ccc21)NCc1ccccc1 (stereo not drawn)	·	·	-7.5	·	·	·
COC(=O)C1CN(Cc2cn(Cc3ccc(OC)cc3)nn2)CCS(=O)(=O)N1Cc1ccc(OC)cc1 (stereo not drawn)	·	·	7.9	·	·	·
CCOc1ccccc1OCCCC(=O)Nc1ccc(Cl)c(S(=O)(=O)N2CCOCC2)c1	4.2	7.9	30.2	-8.6	-11.2	-34.0
COc1cc(-n2c(C)nc3cc(C(=O)N4CCCCC4)ccc32)cc(OC)c1OC	·	·	-22.1	·	·	·
CCc1nc(N2CCN(C(=O)c3ccco3)CC2)c2oc3ccccc3c2n1	4.1	·	-11.6	50.8*	·	·
CN(C)CCCN(C(=O)c1cc(-c2cccs2)nc2ccccc12)c1nc2ccc(F)cc2s1	3.5	59.7*	-10.3	-22.8	17.6	14.1
COc1ccc(C(=O)Nc2cc(C)nn2-c2nc3ccccc3[nH]2)c(OC)c1	-3.1	43.9	-9.3	63.2*	7.2	-5.6
O=S(=O)(NCc1ccc(Cl)c(Cl)c1)c1cc(Cl)ccc1N1CC[C@@H](O)C1	·	·	3.7	·	·	·
Cc1ccc(/C=N/NC(=O)c2c(-c3ccccc3)noc2C)c(O)c1	·	27.9	5.4	53.6*	-19.1	-70.0
Cc1ccc2c(c1)C(CS(=O)(=O)NCC(C)C)NC2 (stereo not drawn)	·	·	0.3	·	·	·
Oc1c(CN2CCN(c3ccccn3)CC2)cc(Cl)c2cccnc12	70.6*	116.4	·	28.4	34.3	-58.2
COc1ccc2nc3cccc(OC)c3nc2c1	-14.2	6.9	-7.8	58.2*	-5.2	3.7
Cc1nc2ccccc2c(=O)[nH]1	4.3	-6.2	7.4	68.7*	0.4	0.1
CCOc1ccc(C(C(=O)NCC2CCCO2)N(Cc2cccs2)C(=O)c2snc(C(N)=O)c2N)cc1 (stereo not drawn)	8.1	·	-0.5	68.1*	22.4	29.9
Cc1cc(NC(=O)CSc2nc3c(c(=O)n2C)SCC3)no1	10.4	-11.0	2.4	2.7	6.7	-20.1
Cc1cc2[nH]c3c4ccccc4nc(C)c3c2cc1C	11.2	140.6	-8.2	-22.0	·	·
c1ccc(CN2CCN(c3ncnc4c3[nH]c3ccccc34)CC2)cc1	61.6*	-33.6	73.8*	-26.3	21.6	-25.2
SMILES	Gli-Sufu antag	H9c2 TAG inh	COUP-TFII inh	Cardio protect	Jurkat NFkB inh	697 NFkB inh
O=C1COc2ccc(-c3n[nH]c(=O)c4ccccc34)cc2N1	-1.6	4.6	8.6	58.8*	-21.6	13.8
CCN(CC)C(=O)CC[C@@H]1CC[C@]2(CCCN(C(=O)c3cccnc3)C2)O1	·	·	7.0	·	·	·
Cc1ccc(-c2n[nH]c(=O)c3ccccc23)cc1S(=O)(=O)NCCN1CCOCC1	-20.4	-1.6	0.0	48.8*	-6.3	7.3
C/C(=N\NC(=O)c1c(Br)c(C)nn1C)c1ccc(NC(=O)c2ccoc2C)cc1	-6.5	·	-37.2	51.5*	-35.7	-61.1
CC(CCN1CCC(C(O)(c2ccccc2)c2ccccc2)CC1)Oc1cccc(Cl)c1 (stereo not drawn)	·	·	-18.8	·	·	·
O=C(CSc1nnc(-c2cccnc2)n1-c1ccc(Cl)cc1)c1ccc(F)cc1	·	·	4.3	·	·	·
CC1C(=O)OC(c2ccc(Cl)cc2)C(C)(C)C1=O (stereo not drawn)	10.2	·	-3.9	0.4	-26.4	-5.4
CCn1nc(C(=O)NNC(=O)c2cc(Cl)ccc2OC)c2ccccc2c1=O	-2.1	16.5	-5.8	66.4*	0.5	9.8
COC(=O)C1=C(C)N(c2ccc(S(N)(=O)=O)cc2)C(=O)C1	-2.6	-6.3	5.3	-3.1	-3.6	12.1
CNC(=O)/C(C#N)=C/c1c(N(Cc2ccccc2)Cc2ccccc2)nc2ccccn2c1=O	-7.1	·	17.8	56.2*	11.3	-20.7
O=C(N/N=C/c1cc(Cl)ccc1O)c1ccncc1	8.8	53.2*	-15.9	41.7	21.3	-50.9
Cc1ccccc1CNC(=O)CCCC(=O)n1nc(C)c2ccccc21	-6.2	·	10.8	0.7	4.3	-15.1
CCN(CC(=O)Nc1c(F)cccc1F)C(=O)CCc1nc2ccccc2c(=O)[nH]1	-0.7	-2.3	2.4	64.5*	4.1	21.9
COCc1cc(C)nc(SCC(=O)c2ccc(O)c(O)c2)c1C#N	14.6	·	-0.7	76.1*	-25.3	-114.0
COC(=O)/C=C/c1ccc2c(c1)OCO2	-6.5	10.9	1.2	-3.6	-10.1	13.5
OCC(CO)(CO)N=Cc1cc(Br)ccc1O	0.6	·	14.3	57.6*	12.1	14.0
CC1(C)Oc2ccc(C(=O)NC3CCCC3)cc2NC1=O	·	·	13.1	·	·	·
C#CCOCCOCCOCCNc1nc(N2CCN(C(=O)CCCCCCCCCCNC(=O)[C@H](CCCCN)n3cc(C)nn3)CC2)nc(N2CCN(C(=O)CCCCCCCCCCNC(=O)[C@@H]([C@H](C)CC)n3cc(CCCCCN)nn3)CC2)n1	·	74.6*	·	-4.5	9.4	-24.9
